{"source": "PubChem BioAssay (NCI)", "note": "Compounds without any hit were thinned out: in the full panel of roughly 83,000, 20% have a hit.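 Method: cells in 96-well plates; compound added at one concentration; 48 h incubation; percent growth measured; values under 10 scored active.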 A number with no mark means an inactive call. Activity calls are given as the source filed them.", "data": [{"tested_on": "HL-60(TB) leukemia", "assay": "NCI-60 one-dose screen, 48 h (100 = growth as untreated, 0 = no growth, -100 = all killed)", "settings": "10 µM unless noted", "values": [{"compound": "CCOC(=O)/C(C)=C\\c1ccc(OC)c(OC)c1", "growth": "88.4%"}, {"compound": "COc1ccccc1NS(=O)(=O)c1ccc2oc(SC(C)C)nc2c1", "growth": "53.6%"}, {"compound": "COc1ccc(/C=C2\\c3cc(OC)c(OC)c(OC)c3CC[C@@H]2O)cc1F", "growth": "-22.4% (active)"}, {"compound": "C[N+](C)(C)CC(=O)N/N=C\\c1ccco1", "growth": "53%"}, {"compound": "CCc1ccc2c(c1)N(CCO)C1=C(C(=O)OC1)C2c1ccccc1", "note": "(centres undefined)", "growth": "94.9%"}, {"compound": "N=C(N)c1ccc(-c2ccc(-c3ccc(Cl)cc3Cl)s2)cc1", "growth": "-45.1% (active)"}, {"compound": "COc1ccc(-c2nc(SCC(=O)Nc3ccc(C(=O)/C=C/c4ccc(Cl)cc4)cc3)[nH]c(=O)c2C#N)cc1", "growth": "105%"}, {"compound": "COc1cc(NC(=O)C2=C(C)NC(C)=C(C(=O)Nc3cc(OC)c(Cl)cc3OC)C2c2cccc([N+](=O)[O-])c2)c(OC)cc1Cl", "growth": "15.5%"}, {"compound": "CN(C)c1ccc(/C=C2\\C=C(c3nc4ccccc4s3)OC2=O)cc1", "growth": "94.8%"}, {"compound": "N#CC1C(=O)SC2c3ccccc3C(=O)c3ccccc3C12", "note": "(centres undefined)", "growth": "98.4%"}, {"compound": "O=C(Nc1ccccc1O)c1ccc(-c2ccc(Cl)cc2Cl)o1", "growth": "83.7%"}, {"compound": "CCOC(=O)[C@@H]1CSC(CC)=C(C(=O)O)N1", "growth": "-17.3% (active)"}, {"compound": "COc1cc2nc(N3CCCC3)nc(NCC3CCCCC3)c2cc1OC", "growth": "-57.2% (active)"}, {"compound": "O=C(Nc1cc(Br)ccn1)c1cc2cc(Nc3nc(-c4ccccc4)nc4ccccc34)ccc2oc1=O", "growth": "87.3%"}, {"compound": "COc1ccc2c(c1)C(=O)/C(=C/c1ccc(O)cc1)O2", "growth": "59.4%"}, {"compound": "Cc1c(C(=O)CCl)c(=O)n(-c2ccccc2)n1C", "growth": "56.9%"}, {"compound": "Nc1ccc(NC(=O)c2ccccc2)c2c1C(=O)c1ccccc1C2=O", "growth": "135%"}, {"compound": "CC(C)C1=NOC(=O)C1=Cc1cn(-c2ccccc2)nc1-c1ccc(Cl)cc1", "growth": "-44.5% (active)"}, {"compound": "Cc1ccc(C2CC(c3cccc(Nc4ccncc4)c3)=NN2c2ccc(Cl)cc2)cc1", "note": "(centres undefined)", "growth": "-55.6% (active)"}, {"compound": "CCOc1ccc2c(c1)/C(=C\\C=C\\C1CC(C)C3CC(OCC)CCC3N1CC)CC(C)N2CC", "note": "(centres undefined)", "growth": "-35.7% (active)"}, {"compound": "CCCCCCCC/C=C\\CCCCCCCCOc1cccc(CC(=O)NCC[N+](C)(C)C)c1", "growth": "61.1%"}, {"compound": "Cn1cc(-c2csc(-c3cn(CCN)c4ccccc34)n2)c2cccnc21", "growth": "26.5%"}, {"compound": "O=C1/C(=C/c2ccc(F)c(F)c2)CN(C(=O)C(Cl)Cl)C/C1=C\\c1ccc(F)c(F)c1", "growth": "-47.1% (active)"}, {"compound": "COC(=O)c1c2c(c(C)[n+]([O-])c1C)C(=O)C(NCc1ccc(F)c(Cl)c1)=CC2=O", "growth": "-54.6% (active)"}, {"compound": "COc1cc(OC)cc(N2C(=O)N(Cc3ccc(C(C)(C)C)cc3)c3ccccc3S2(=O)=O)c1", "growth": "67.9%"}, {"compound": "O=C1Nc2ccccc2/C1=C/c1cccn1CCCCCCn1c2ccccc2c(=O)c2ccccc21", "growth": "54.5%"}, {"compound": "CN(C)C(=S)NN=C(c1ccccn1)c1ccccn1", "growth": "-27.5% (active)"}, {"compound": "O=[N+]([O-])c1ccc(-c2nc(Cl)c3c(n2)CCCC3)o1", "growth": "93.8%"}, {"compound": "COc1ccc2c(c1)/C(=N/c1n[nH]c(=S)s1)C(=O)N2", "growth": "61.6%"}, {"compound": "COc1ccc(NC(=O)/C=C/c2ccc(NC(=O)N3CCCC3)cc2)cn1", "growth": "102%"}, {"compound": "CCCCCCCC(=O)SCC/C=C/[C@@H]1CC(=O)NCc2nc(co2)C2=N[C@@](C)(CS2)C(=O)N[C@@H](C(C)C)C(=O)O1", "growth": "8.71% (active)"}, {"compound": "CCCCn1sc(=O)n(Cc2ccc(CNC(=O)OCc3ccc4c(Cl)cc(Cl)c(O)c4n3)cc2)c1=O", "growth": "67.9%"}, {"compound": "CCNC(=O)Oc1ccc(/C(=C(/C)Cc2ccc(OC)cc2)c2ccc(OCCN(CC)CC)cc2)cc1", "growth": "34.1%"}, {"compound": "COc1ccc(C2c3ccc4ccccc4c3Oc3nc(C)[nH]c(=O)c32)cc1", "note": "(centres undefined)", "growth": "99.3%"}, {"compound": "Cc1ccc(C2CCCCC2)cc1Br", "growth": "97%"}, {"compound": "COc1cc(C2CC(=O)Nc3c2c(C)nn3-c2nc3ccccc3[nH]2)c(OC)c(OC)c1OC", "note": "(centres undefined)", "growth": "21.5%"}, {"compound": "COc1ccc(NC(=O)CSc2oc(-c3ccccc3)nc2S(=O)(=O)c2ccc(Cl)cc2)c(OC)c1", "growth": "49.4%"}, {"compound": "COc1cccc(OC)c1Oc1c(-c2nc3ccccc3s2)c(C)nn1-c1ccccc1", "growth": "81.8%"}, {"compound": "NCCOc1ncccc1/C=C1\\C2C=CC=CC2C2C=CC(F)=CC12", "note": "(centres undefined)", "growth": "-24.3% (active)"}]}]}
